Test results reported in PubChem BioAssay (EPA / NIEHS).
The source made the active and inactive calls. Rule for the calls: active = hit-call score of the fitted dose curve at least 0.9, where 1 is the maximum; inactive = score below 0.9.

Legend:
[1] = ATG_NFI_CIS: Attagene CIS-FACTORIAL HepG2 Assay for human Nuclear Factor I (NFI) (AID 2282989); conditions: HepG2 cis-regulatory reporter, NFI response element transcription; actives raise or lower the signal
In short: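 Endogenous TF activity in HepG2 cells transiently transfected with cis-element-driven multiplexed reporter units, read 24 h after dosing. Reporter mRNA quantified by RT-PCR, 6-FAM labelling, HpaI digestion and capillary electrophoresis; bidirectional fit versus DMSO.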

[2] = ATG_NF_kB_CIS: Attagene CIS-FACTORIAL HepG2 Assay for human Nuclear Factor Kappa B (NF-kB) (AID 2282991); conditions: HepG2 Attagene cis-factorial NF-kB reporter mRNA; actives raise or lower the signal
In short: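 Read-out: reporter transcript levels quantified by RT-PCR plus capillary electrophoresis of 6-FAM-labelled, HpaI-cut fragments. Transfected HepG2 cells, 24 h compound exposure, endogenous NF-kB-driven cis element; gain or loss scored versus DMSO.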

[3] = ATG_NRF2_ARE_CIS: Attagene CIS-FACTORIAL HepG2 Assay for human Nuclear Factor Erythroid 2 Related Factor 2 (NFR2) response to Antioxidant Response Elements (ARE) (AID 2282992); conditions: HepG2 Attagene ARE/NRF2 reporter, transcription factor activity; actives raise or lower the signal
In short: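 Endogenous transcription factor activity read out as reporter transcript levels (RT-PCR plus capillary electrophoresis, fluorescence) in transiently transfected HepG2 cells. Measured at 24 h after dosing; gain or loss of signal fitted versus DMSO.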

[4] = ATG_Oct_MLP_CIS: Attagene CIS-FACTORIAL HepG2 Assay for human Octamer-Binding Transcription Factor (Oct) (AID 2282993); conditions: HepG2 Attagene cis-factorial Oct reporter, mRNA; actives raise or lower the signal
In short: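 HepG2 cells transiently transfected with cis-element-driven reporter transcription units (endogenous TF activity); 24 h compound exposure. Reporter mRNA quantified by RT-PCR, 6-FAM labelling, HpaI digestion and capillary electrophoresis; bidirectional fit versus DMSO baseline.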

[5] = target: Cellular tumor antigen p53 (Homo sapiens) (UniProt P04637); assay: ATG_p53_CIS: Attagene CIS-FACTORIAL HepG2 Assay for human p53 Transcription Factor (AID 2282994); conditions: HepG2 p53 cis-element reporter, Attagene mRNA; actives raise or lower the signal
Chain of Cellular tumor antigen p53 (Homo sapiens) (P04637 whole entry, looked up): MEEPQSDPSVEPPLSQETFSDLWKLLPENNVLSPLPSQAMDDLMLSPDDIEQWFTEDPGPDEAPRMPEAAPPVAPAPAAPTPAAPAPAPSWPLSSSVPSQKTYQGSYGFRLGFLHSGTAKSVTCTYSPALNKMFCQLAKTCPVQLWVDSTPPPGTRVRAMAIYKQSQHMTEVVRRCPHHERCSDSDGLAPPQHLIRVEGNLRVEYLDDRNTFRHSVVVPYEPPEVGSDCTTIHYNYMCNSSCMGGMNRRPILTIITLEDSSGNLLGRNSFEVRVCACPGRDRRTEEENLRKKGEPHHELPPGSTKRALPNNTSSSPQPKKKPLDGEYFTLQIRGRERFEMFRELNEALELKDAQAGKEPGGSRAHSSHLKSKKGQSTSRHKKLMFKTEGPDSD
In short: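 Endogenous p53 activity read in transiently transfected HepG2 from a cis-element-driven reporter transcript after 24 h exposure. RNA reverse-transcribed, PCR-amplified, fluorescently labelled and sized by capillary electrophoresis; gain or loss fitted against DMSO baseline.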

[6] = target: Myc proto-oncogene protein (Homo sapiens) (UniProt P01106); assay: ATG_Myc_CIS: Attagene CIS-FACTORIAL HepG2 Assay for human Myelocytomatosis (Myc) Proto-Oncogene Transcription Factor (AID 2282990); conditions: HepG2, Attagene cis-reporter transcription factor activity; actives raise or lower the signal
Chain of Myc proto-oncogene protein (Homo sapiens) (P01106 whole entry, looked up): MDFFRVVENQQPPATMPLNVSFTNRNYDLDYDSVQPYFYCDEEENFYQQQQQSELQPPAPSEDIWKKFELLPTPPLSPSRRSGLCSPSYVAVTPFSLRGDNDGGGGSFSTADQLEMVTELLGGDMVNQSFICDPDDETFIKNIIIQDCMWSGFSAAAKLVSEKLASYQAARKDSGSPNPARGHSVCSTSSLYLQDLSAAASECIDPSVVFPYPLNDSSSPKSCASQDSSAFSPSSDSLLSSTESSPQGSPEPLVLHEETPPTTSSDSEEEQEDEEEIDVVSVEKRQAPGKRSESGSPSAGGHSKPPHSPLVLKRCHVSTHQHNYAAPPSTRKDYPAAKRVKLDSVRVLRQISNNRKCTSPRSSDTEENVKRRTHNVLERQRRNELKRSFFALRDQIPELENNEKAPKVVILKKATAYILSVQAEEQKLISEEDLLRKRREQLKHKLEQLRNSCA
In short: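 HepG2 cells transiently transfected with multiple cis-promoter-driven reporter transcription units, so endogenous TF activity is read. After 24 h compound exposure, reporter mRNA was quantified by RT-PCR, 6-FAM labelling, HpaI digestion and capillary electrophoresis; bidirectional fit versus DMSO.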

[7] = BSK_3C_uPAR: BioMAP Diversity Plus: 3C Assay for Urokinase-type plasminogen activator receptor (uPAR) Biomarker Activity (AID 2282998); conditions: BioMAP 3C HUVEC, uPAR biomarker ELISA; actives raise or lower the signal
In short: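 Primary human umbilical vein endothelial cells, 3C system; surface uPAR measured by ELISA 24 h after dosing. Cytotoxicity via SRB total protein in parallel cultures; bidirectional fit against DMSO.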

[8] = BSK_3C_VCAM1: BioMAP Diversity Plus: 3C Assay for Vascular cell adhesion molecule 1 (VCAM1) Biomarker Activity (AID 2282999); conditions: BioMAP 3C HUVEC, VCAM1 ELISA, cytokine-stimulated; actives raise or lower the signal
In short: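 Vascular primary endothelium (human umbilical vein) was exposed to chemicals and assayed 24 h later. VCAM-1 levels came from ELISA, with DMSO serving as baseline for bidirectional fitting.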

Measured: AC50

C=CC(C)(O)CC/C=C(\C)CC (stereo not drawn)
inactive: [1] | [2] | [3] | [4] | [5]

C=C(C)[C@@H]1CC=C(C)CC1
inactive: [6] | [3] | [4] | [5]

CC1=CC=C(C(C)C)CC1
active: [3] 152 µM
not listed: [2]
inactive: all other assays above

CCC(=O)C1CC(C(C)C)CC=C1C (stereo not drawn)
inactive: [1] | [2] | [4]
active: [3] 40.1 µM

CC(=O)OC/C=C(/C)CCC=C(C)C
inactive: [1] | [6] | [3] | [5]

CCCC/C=C/C=C\C=O
active: [2] 63.8 µM | [3] 41.3 µM | [5] 165 µM
inactive: [1] | [6] | [4]

O=c1c(O)c(-c2ccc(O)cc2O)oc2cc(O)cc(O)c12
inactive: [6] | [3] | [4] | [5]

Cc1ccc(C)c(OCCCC(C)(C)C(=O)O)c1
inactive: [2] | [3] | [4]

CCCCOC(=O)C(C)CC (stereo not drawn)
inactive: [1] | [6] | [3] | [4] | [5]

CCCc1ccc(O)c(OC)c1
inactive: [1] | [6] | [4] | [5]
active: [3] 28.8 µM

CC1(C)C(=O)N(CO)C(=O)N1CO
active: [3] 26.1 µM
not listed: [7] | [8]
inactive: all other assays above

C1CCSC1
inactive: [1] | [6] | [3] | [4] | [5]

N#CC1(N)CCCCC1
inactive: [1] | [6] | [3] | [4] | [5]

O=C(O[C@@H]1Cc2c(O)cc(O)cc2O[C@@H]1c1cc(O)c(O)c(O)c1)c1cc(O)c(O)c(O)c1
inactive: [1] | [6] | [3] | [4] | [5]

CCOC(=O)C1=NN(c2ccc(Cl)cc2Cl)C(C)(C(=O)OCC)C1 (stereo not drawn)
inactive: all assays above

C=CC(=O)NC(C)(C)C
active: [3] 28 µM
inactive: [1] | [2] | [7] | [8]

CCCCC(CC)COC(=O)/C=C/c1ccc(OC)cc1 (stereo not drawn)
not listed: [7] | [8]
inactive: all other assays above

Cc1ccc(S(=O)(=O)N=C=O)cc1
not listed: [7] | [8]
inactive: all other assays above

CC1=NN(c2ccc(S(=O)(=O)O)cc2)C(=O)C1N=Nc1ccccc1 (stereo not drawn)
inactive: [6] | [2] | [3] | [4] | [5]

CC(=O)C(C)C
inactive: [1] | [6] | [3] | [4] | [5]
